From PubChem BioAssay (NCI)
This is part of a sample that, as a whole, favours compounds with a hit. Of some 79,000 tested, about 15% had one in any assay. Cut-off read from the data, not from the text of the source: active = growth inhibition above about 70%; inactive = the rest.

Experiments:
[1] = NCI Yeast Anticancer Drug Screen. Data for the rad50 strain (AID 155);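 note: 0% = growth of vehicle-only cultures of the same strain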; conditions: S. cerevisiae rad50 strain growth inhibition; at 50.0 µM; hits give high values
Summary of the method: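 Readout: growth inhibition relative to vehicle-treated cultures. Compound exposure was carried out in a genetically defined yeast strain deficient in DNA damage repair.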

[2] = NCI Yeast Anticancer Drug Screen. Data for the mec2-1 strain (AID 157); conditions: S. cerevisiae mec2-1 strain, at 50.0 µM, hits give high values
Summary of the method: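 Growth inhibition is read against vehicle-treated controls after compound exposure of the mec2-1 yeast strain, which is defective in DNA damage repair or cell cycle control.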

[3] = NCI Yeast Anticancer Drug Screen. Data for the sgs1 mgt1 strain (AID 161);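 note: 0% = growth of cultures given vehicle only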; conditions: S. cerevisiae sgs1 mgt1 strain, at 50.0 µM, hits give high values
Summary of the method: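 Growth of a repair-deficient yeast mutant was monitored after compound treatment and expressed as inhibition relative to vehicle-treated cultures.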

[4] = NCI Yeast Anticancer Drug Screen. Data for the cln2 rad14 strain (AID 165);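 note: 0% = growth equal to vehicle treated cultures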; conditions: S. cerevisiae cln2 rad14 strain, at 50.0 µM, hits give high values
Summary of the method: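 Growth inhibition, relative to vehicle-treated controls, is the read-out. The test organism is a yeast strain with defined genetic alterations, cln2 rad14.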

[5] = NCI Yeast Anticancer Drug Screen. Data for the bub3 strain (AID 167); conditions: S. cerevisiae bub3 mutant strain, at 50.0 µM, hits give high values
Summary of the method: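 Readout: yeast growth inhibition, expressed relative to vehicle-only wells. The test organism is a mutant strain from a panel with lesions in DNA repair or checkpoint genes.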

[6] = NCI Yeast Anticancer Drug Screen. Data for the mlh1 rad18 strain (AID 175); conditions: S. cerevisiae mlh1 rad18 strain growth inhibition; at 50.0 µM; hits give high values
Summary of the method: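 Cells of a genetically altered yeast strain, deficient in DNA damage repair, were treated with compound. Their growth was then compared with that of vehicle-treated cultures to give inhibition.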

Measured: growth inhibition

NC(=O)c1cccc[n+]1[O-]
inactive: [1] -6.25% | [2] 7.25% | [3] -12.6% | [4] 6.05% | [5] 19.6% | [6] 1.3%

CC(C)(C)n1c(=O)[nH]c(=O)n1C(C)(C)C
inactive: [1] 5.75% | [2] -18.4% | [3] -21.9% | [4] 1.9% | [5] -32.8% | [6] -22.2%

CN(C)S(=O)(=O)C(c1ccccc1)C(c1ccccc1)S(=O)(=O)N(C)C (stereo unspecified)
inactive: [1] 47% | [2] -4.4% | [3] 27.1% | [4] 2% | [5] -4.75% | [6] 1.5%

CC12NC(=O)NC1(C)NC(=O)N2 (stereo unspecified)
inactive: [1] -8.85% | [2] -6.3% | [3] -35.9% | [4] -38.9% | [5] -29.6% | [6] 11.6%

CCC(C(=O)O)c1ccc(-c2ccccc2)cc1 (stereo unspecified)
inactive: [1] 24.6% | [2] 24.1% | [3] 19.1% | [4] 23.1% | [5] 24.4% | [6] 9.5%

C/C(=N/NC(=O)c1ccccc1O)c1ccc(/C(C)=N\NC(=O)c2ccccc2O)c2nc3cc(C)c(C)cc3nc12
inactive: [1] -41.2% | [2] -14.3% | [3] -31.4% | [4] 4.65% | [5] 6.7% | [6] -27.8%

CC(C)OC(=O)NC1CCC2CCCCC2C1 (stereo unspecified)
inactive: [1] 2.7% | [2] 11.5% | [3] -8.3% | [4] -19.9% | [5] 15.7% | [6] -4.75%

CC(C)NC(=O)C1C2C=CC(CC2)C1C(=O)NC(C)C (stereo unspecified)
inactive: [1] 6.2% | [2] 20.1% | [3] 22.6% | [4] -5.7% | [5] 11.3% | [6] 10.2%

O=C1CN(Cc2ccc(Cl)cc2)CC(=O)N2CCCN12
inactive: [1] 20.8% | [2] 8% | [3] 19.7% | [4] 18.2% | [5] 10.8% | [6] 16.4%

CC(=O)Nc1cc(C)c(C)cc1NC(C)=O
inactive: [1] -23.9% | [2] -16.6% | [3] -8.35% | [4] -21.8% | [5] -5.1% | [6] -7.4%

CCOC1CSc2ccccc2C(c2ccccc2)=N1 (stereo unspecified)
inactive: [1] 9.9% | [2] -1.4% | [3] 0.25% | [4] 10.6% | [5] 14.7% | [6] 6.75%

CC(=O)Oc1cccc(OC(=O)Nc2ccc(C)c(NC(=O)Oc3cccc(OC(C)=O)c3)c2)c1
inactive: [1] 26.2% | [2] 22.6% | [3] 9.75% | [4] 19.3% | [5] -0.4% | [6] 34.5%

COC(OC)(c1ccccc1)c1ccccc1
inactive: [1] -33% | [2] -27.4% | [3] -33% | [4] -11.1% | [5] -40.6% | [6] -18.6%

ClCC[n+]1ccc2ccccc2c1
inactive: [1] 3.95% | [2] 11.6% | [3] -13.4% | [4] -13.8% | [5] -9.05% | [6] -10.7%

CC1(O)CCC2(CCC(C)(O)CC2=O)C(=O)C1 (stereo unspecified)
inactive: [1] -7.85% | [2] -9.75% | [3] -0.45% | [4] -2.35% | [5] -12.6% | [6] -14.7%

Cc1cnc2[nH]c(-c3ccccc3)cc(=O)c2c1
inactive: [1] -6.7% | [2] -12.6% | [3] -0.9% | [4] -23.2% | [5] -8.25% | [6] -48.5%

C/C(N=NS(=O)(=O)c1c(C)cc(C)cc1C)=C1\C=CC=CN1O
inactive: [1] -26.4% | [2] -10.2% | [3] -8.25% | [4] -6.95% | [5] 4.15% | [6] -18.8%

NC1(N)ON(c2ccc(C=O)cc2)C(c2ccc([N+](=O)[O-])cc2)S1 (stereo unspecified)
inactive: [1] 18.3% | [2] 8.45% | [3] 11% | [4] 16.3% | [5] -0.7% | [6] 16.7%

ClC1=Cc2cccc3cccc1c23
inactive: [1] 1.55% | [2] 6.15% | [3] 0.2% | [4] 2.5% | [5] 12.4% | [6] 3.8%

NC(=O)C(=O)CC(=O)c1ccccc1NC1=CC(=O)C(=O)c2ccccc21
inactive: [1] 41% | [2] 29.1% | [3] 20.4% | [4] 30.4% | [5] 36.4% | [6] 37.5%

N#CC1(c2ccccc2)C(c2ccccc2)CC(O)(c2ccccc2)C(C(=O)c2ccccc2)C1c1ccccc1 (stereo unspecified)
inactive: [1] 19.9% | [2] 4.75% | [3] 3.5% | [4] 14.3% | [5] -1.1% | [6] -3.5%

N#CC(CC(=O)NN)C(=O)NN (stereo unspecified)
inactive: [1] -20.4% | [2] -8.9% | [3] -21% | [4] -12.4% | [5] -38.7% | [6] -22.5%

COc1ccccc1Nc1nc(N)nc(N)c1N=O
inactive: [1] 11.4% | [2] -36.1% | [3] -16.2% | [4] -27.7% | [5] -34.6% | [6] -56.1%

C=CCOC(=O)c1cccc(C)c1
inactive: [1] 9.7% | [2] 0.3% | [3] -1% | [4] -41.4% | [5] 9.9% | [6] 7.7%

COc1cccc2c1OC(=O)NC2O (stereo unspecified)
inactive: [1] -8.35% | [2] -4.3% | [3] -17.9% | [4] -13.5% | [5] -20.4% | [6] 4.3%

Oc1ccc2ccccc2c1
inactive: [1] -10.3% | [2] -27.8% | [3] -14.8% | [4] -21.4% | [5] -16.4% | [6] 20.9%

CCCCCCCCN(C)/N=N/c1nc[nH]c1C(N)=O
inactive: [1] 20.7% | [2] -4.7% | [3] 15.1% | [4] 17.6% | [5] 17.8% | [6] 24.4%

CCOC(=O)Oc1ccc(C(CNC(C)C)OC(=O)OCC)cc1OC(=O)OCC (stereo unspecified)
inactive: [1] 38.5% | [2] 2.8% | [3] 25.6% | [4] 9.65% | [5] 4.45% | [6] 32.9%

Cc1nc2ccccc2c(=O)n1-c1ccc(-c2nnc(Sc3nnc(-c4ccc(-n5c(C)nc6ccccc6c5=O)cc4)n3-c3ccccc3)n2-c2ccccc2)cc1
inactive: [1] 16.6% | [2] -3.35% | [3] 8.2% | [4] -17.6% | [5] 11.3% | [6] 30.1%

O=C1OC(C2OC(=O)C(=O)C2C(=O)c2ccccc2Cl)C(C(=O)c2ccccc2Cl)C1=O (stereo unspecified)
inactive: [1] 58.4% | [2] 23.9% | [3] 49.5% | [4] 19.1% | [5] 7.15% | [6] 53.5%

O=[N+]([O-])C(C=Nc1ccccc1)C=Nc1ccccc1 (stereo unspecified)
inactive: [1] 6.35% | [2] -23% | [3] -2.85% | [4] -2.25% | [5] -13.4% | [6] 0.45%

Clc1ccc(/C=C2/c3ccccc3-c3nc4ccccc4cc32)cc1
inactive: [1] -1.1% | [2] 24% | [3] 23.8% | [4] -24.9% | [5] -9.4% | [6] 6.85%

COc1cc(C(=O)Nc2c3ccccc3nc3ccccc23)cc(OC)c1OC
inactive: [1] -19.9% | [2] -4.55% | [3] 7.8% | [4] -23.6% | [5] -3.3% | [6] -14.6%

CC1=C(C(=O)CC(=O)C(=O)Nc2ccc(C)cc2)Sc2ccccc2N1
inactive: [1] -7.35% | [2] 21.1% | [3] -16.4% | [4] 21.9% | [5] -9.1% | [6] -8.25%

CCN(CC)CCCOC(c1ccccc1)c1ccc(Cl)cc1 (stereo unspecified)
inactive: [1] 17.8% | [2] 16.9% | [3] 46.5% | [4] 41.9% | [5] 1.1% | [6] 26.1%

CCCCCCCCCCCCN(CC(O)C(O)C(OC1OC(CO)C(O)C(O)C1O)C(O)CO)C(=O)CCCCCCCCCCC (stereo unspecified)
inactive: [1] -2.7% | [2] -19.2% | [3] 17.7% | [4] 0.4% | [5] 4.3% | [6] -50.5%
